Data on 14 molecules can be found in PubChem BioAssay (NCI).

The panel holds about 83,000 compounds, 20% with a hit somewhere; the sample as a whole holds those more often.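 Treatment: one concentration, 48 hours, 96-well format. Scoring: percent growth, with anything below 10 considered active.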 A number with no mark means an inactive call. Activity calls are given as the source filed them.

Test systems include NCI-H23 lung; NCI-H226 lung; HOP-62 NSCLC; NCI-H460 lung; HOP-92 NSCLC; NCI-H522 lung; A549/ATCC NSCLC; 786-0 renal; COLO 205 colon.
Assay in all cases: NCI-60 one-dose screen, 48 h (100 = growth as untreated, 0 = no growth, -100 = all killed)
Holding throughout (details): 10 µM

Take `Oc1ccc(-c2[nH]c3ccccc3c2-c2nc3ccccc3o2)cc1`: the growth is 77.8% in the assay on NCI-H23 lung; 78.5% with NCI-H226 lung; 67.9% in the assay on HOP-62 NSCLC; 86.6% in the assay on NCI-H460 lung; 67.8% in the assay on HOP-92 NSCLC; 60.9% with NCI-H522 lung. Further, the growth with A549/ATCC NSCLC is 58%; with 786-0 renal, 75%; in the assay on COLO 205 colon, 59.1%.
Regarding `CCOC(=O)C1=CSC2=NC3=C(CCC/C3=C\c3ccc(Cl)cc3)C(c3ccc(Cl)cc3)N12` (stereo unspecified), the growth is 83.8% with NCI-H23 lung; 92.2% in the assay with NCI-H226 lung; 115% with HOP-62 NSCLC; 102% in the assay on NCI-H460 lung; 96.2% with HOP-92 NSCLC; 93.5% in the assay with NCI-H522 lung. The results for the growth with A549/ATCC NSCLC, in the assay on 786-0 renal and in the assay with COLO 205 colon were 96.5%, 101% and 105%, respectively.
As to `NNC(=O)Oc1c(Cl)cc(Cl)cc1[N+](=O)[O-]`, the growth was 97.8% with NCI-H23 lung; 106% in the assay on NCI-H226 lung; 94.6% in the assay with HOP-62 NSCLC; 110% in the assay on NCI-H460 lung; 115% with HOP-92 NSCLC; 96.9% with NCI-H522 lung. For the same molecule, the growth in the assay on A549/ATCC NSCLC was 96.9%; with 786-0 renal, 105%; in the assay with COLO 205 colon it was 110%.
With `CCN1CCN(CCC(=O)Nc2cccc(-n3cc(-c4ccncc4)c(-c4ccc(Cl)c(OC)c4)n3)c2)CC1`, the growth in the assay on NCI-H23 lung was 32.2%; in the assay with NCI-H226 lung, 65%; with HOP-62 NSCLC, 37.7%; in the assay on NCI-H460 lung it was 6.94% (active); with HOP-92 NSCLC it was 6.07% (active); in the assay on NCI-H522 lung, -23.2% (active). Further, the growth in the assay with A549/ATCC NSCLC is 8.56% (active); in the assay on 786-0 renal it was -47.6% (active); in the assay with COLO 205 colon it was -69.3% (active).
For the molecule `COc1cc2c(cc1OC)C(C(CCCCCC(CCC(C)C)C1NCCc3cc(OC)c(OC)cc31)CCC(C)C)NCC2` (stereo unspecified), the growth in the assay with NCI-H23 lung was -87.4% (active); in the assay on NCI-H226 lung, -75.6% (active); with HOP-62 NSCLC, -96.7% (active); with NCI-H460 lung, -80.3% (active); with HOP-92 NSCLC, -90.4% (active); with NCI-H522 lung, -95.4% (active). The growth with A549/ATCC NSCLC was -92.9% (active); with 786-0 renal it was -97.8% (active); with COLO 205 colon it was -94.5% (active).
On to `CNS(=O)(=O)Oc1ccc(-c2ccc3occc3c2)cc1`, for which the growth with NCI-H23 lung is 95.1%; in the assay with NCI-H226 lung, 93.8%; in the assay on HOP-62 NSCLC, 102%; in the assay on NCI-H460 lung, 104%; with HOP-92 NSCLC, 91.8%; in the assay on NCI-H522 lung, 84%. Also, the growth is 93.3% in the assay on A549/ATCC NSCLC, 99.1% with 786-0 renal and 111% in the assay on COLO 205 colon.
On to `NC(=O)c1cccc(-n2ccc3cc(NC(=O)Nc4ccc(Cl)c(C(F)(F)F)c4)ccc32)n1`, for which the growth in the assay on NCI-H23 lung was 82.2%; with NCI-H226 lung it was 66.2%; in the assay on HOP-62 NSCLC, 86.5%; in the assay on NCI-H460 lung, 68%; in the assay with HOP-92 NSCLC, 97.6%; with NCI-H522 lung, 64.7%. Also, the growth in the assay on A549/ATCC NSCLC was 68.2%; in the assay with 786-0 renal, 49.1%; in the assay on COLO 205 colon, 85.6%.
With `O=C(CCCSc1nc(-c2ccccc2)cc(-c2ccc(Cl)cc2)n1)NO`, the growth is 9.38% (active) in the assay with NCI-H23 lung; 10.6% in the assay on NCI-H226 lung; 12.5% with HOP-62 NSCLC; -9.81% (active) in the assay on NCI-H460 lung; 32.9% with HOP-92 NSCLC; 7.31% (active) in the assay on NCI-H522 lung. For the same molecule, the growth with A549/ATCC NSCLC was 5.6% (active); in the assay on 786-0 renal it was 9.83% (active); in the assay with COLO 205 colon, 10.1%.
For the molecule `COc1cc(C(=O)n2nc(-c3cc(OC)c(OC)c(OC)c3)nc2N)cc(OC)c1OC`, the growth in the assay on NCI-H23 lung is 92.9%; in the assay with NCI-H226 lung, 98.7%; with HOP-62 NSCLC it was 85.8%; in the assay on NCI-H460 lung, 103%; in the assay with HOP-92 NSCLC, 82%; with NCI-H522 lung it was 82.1%. Besides, the results for the growth in the assay on A549/ATCC NSCLC, with 786-0 renal and with COLO 205 colon were 98.5%, 96.6% and 99.4%, respectively.
As for `Cc1ccc(/C=C2/C(=O)N(C)c3ccc(S(=O)(=O)Nc4ccc(C(C)(C)C)cc4)cc32)s1`, the growth in the assay with NCI-H23 lung is 67%; with NCI-H226 lung it was 63.9%; with HOP-62 NSCLC, 24.8%; in the assay with NCI-H460 lung, 98%; in the assay with HOP-92 NSCLC, 79.2%; with NCI-H522 lung, 75.5%. The values for the growth in the assay with A549/ATCC NSCLC, in the assay with 786-0 renal and in the assay on COLO 205 colon were 68.5%, 67.4% and 86.5%, respectively.
As for `OCCn1cccn1`, the growth was 93.1% in the assay with NCI-H23 lung; 99.9% with NCI-H226 lung; 104% with HOP-62 NSCLC; 102% in the assay with NCI-H460 lung; 101% in the assay with HOP-92 NSCLC; 101% in the assay with NCI-H522 lung. The growth in the assay with A549/ATCC NSCLC is 111%; with 786-0 renal it was 109%; in the assay on COLO 205 colon it was 125%.
Consider `Cc1ccc(Cl)cc1NC(=O)CCl`, for which the growth with NCI-H23 lung was 74.2%; in the assay on NCI-H226 lung, 99.4%; with HOP-62 NSCLC, 108%; in the assay on NCI-H460 lung, 98.4%; in the assay with HOP-92 NSCLC, 92.1%; with NCI-H522 lung, 55.6%. In addition, the figures for the growth in the assay with A549/ATCC NSCLC, in the assay with 786-0 renal and with COLO 205 colon were 89.9%, 81.2% and 110%, respectively.
In the case of `O=C(Nc1cc(Cl)cc2c1-c1ccc(Cl)cc1C2O)C(Cl)Cl` (stereo unspecified), the growth is 79.5% in the assay on NCI-H23 lung; 55% with NCI-H226 lung; 83.3% with HOP-62 NSCLC; 35.9% in the assay with NCI-H460 lung; 77.1% in the assay on HOP-92 NSCLC; 84.2% with NCI-H522 lung. Also, the growth in the assay with A549/ATCC NSCLC was 74.5%; with 786-0 renal, 98.4%; in the assay on COLO 205 colon it was 94.2%.
As for `COc1ccc(/C(C#N)=C/c2cccc(OC)c2OC)cc1`, the growth in the assay on NCI-H23 lung is 80%; in the assay on NCI-H226 lung, 89%; in the assay with HOP-62 NSCLC, 88%; in the assay on NCI-H460 lung it was 108%; in the assay with HOP-92 NSCLC, 86.4%; in the assay on NCI-H522 lung it was 58.8%. Also, the growth in the assay with A549/ATCC NSCLC was 67.5%; with 786-0 renal, 93.8%; in the assay with COLO 205 colon, 88.8%.
